Potency and outcome data for 11 compounds are collected here from PubChem BioAssay (NCATS).

The nature of assay [1]: Panc-1005 Cancer Cell Toxicity qHTS against the NCATS CANVASS Library (AID 1347349). Further: nearly all actives have a fitted effect of over 60% in size. Further: potency means the concentration at half of the fitted maximal effect. In a few lines: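 Viability was assessed by adding CellTiter-Glo reagent to treated cultures and reading luminescence after 15min at room temperature. Treatment lasted 72 h at 37 degrees C/5% CO2, using an 11-point series on 1000 cells/well.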
(In general: qHTS replaces the single test concentration by a dilution series.)

Assay [2] can be described thus: A2780 Cisplatin Sensitive Ovarian Cancer Cell Toxicity qHTS against the NCATS CANVASS Library (AID 1347353). Further: nearly all actives have a fitted effect of over 60% in size. Further: potency means the concentration at half of the fitted maximal effect. Summed up:
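Seventy-two-hour exposure of cisplatin-sensitive A2780 ovarian cells to an 11-concentration qHTS series; cytotoxicity is inferred from loss of ATPLite luminescence. Bortezomib titration served as positive control.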

The nature of assay [3]: SDT Cancer Cell Toxicity qHTS against the NCATS CANVASS Library (AID 1347365). Further: nearly all actives have a fitted effect of over 60% in size. Summed up: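 Dispense 500 SDT cells per well; pin-transfer compounds; incubate 72 hr at 37C, 5% CO2, 95% RH; add CellTiterGlo and read luminescence.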
The nature of assay [4]: DH5-alpha competent E. coli microbial cell viability qHTS against the NCATS CANVASS Library (AID 1347377). The following applies: outcome: dose series up to 46.1 µM unless noted. Summed up: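 Cell viability of competent DH5-alpha E. coli is scored from ATP content by luminescence. Cells sit overnight at 37C with compound across an 11-point concentration series.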
Assay [5] can be described thus: qHTS for Activators of p53 Stress Response Pathway screened against the NCATS CANVASS Library (AID 1347388). In a few lines:
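p53RE-bla HCT-116 cells (4000/well) were pre-incubated for 5 h, then treated with compound (11 points) for 16 h at 37C. After 2 h with CCF4, the 460/530 nm ratio gave reporter activation; CellTiter-Glo measured viability.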

Assay [6] can be described thus: Vero-766 cells viability qHTS against the NCATS CANVASS Library: Counterscreen for Zika virus inhibition assay (AID 1347394). Further: series mostly up to about 46 µM; nearly all actives have a fitted effect of over 60% in size. In a few lines:
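Vero 766, no virus; 1000 cells/well; o/n attach; cpd 11-pt; 72 h, 37C, 5% CO2; CTG luminescence; cell-free media wells = 100% inhibition.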

Assay [7] has as its system Zika virus NS2B-NS3 protease (linked construct). Nature of the assay: Primary screen NINDS Rhodamine qHTS for Zika virus inhibitors (AID 1347160). Further: potency means the concentration at half of the fitted maximal effect; nearly all actives have a fitted effect of over 55% in size. In a few lines:
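Percent inhibition, normalized to uninhibited and enzyme-free controls, is fitted to a 4-parameter Hill equation. Fluorescence change comes from a 15-min cleavage of 1.5 microM bis-peptide Rhodamine110 substrate by 25 nM linked NS2B-NS3 at room temperature.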

Assay [8] can be described thus: qHTS for Hypoxia signaling pathway (HIF-1) antagonists against the NCATS CANVASS Library (AID 1347374). Further: nearly all actives have a fitted effect of over 60% in size. Further: potency means the concentration at half of the fitted maximal effect. Summed up:
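HRE-bla ME-180 cells (2,000/well, 0.5% dialyzed FBS) were pre-incubated 5 h, then given an 11-point compound series plus CoCl2 (60 uM solution as added) for 17 h at 37C. CCF4 β-lactamase read (ex 405, em 460/530 nm) after 2 h at RT.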

Assay [9] can be described thus: HEK-293 Cancer Cell Toxicity qHTS against the NCATS CANVASS Library (AID 1347355). Further: series mostly up to about 46 µM; nearly all actives have a fitted effect of over 65% in size. Summed up:
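qHTS cytotoxicity: compounds tested in 11 concentrations on 1000 seeded cells per well over 72 h; bortezomib served as control; signal from CellTiter-Glo luminescence.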

A short description of assay [10]: Confirmatory screen NINDS Rhodamine qHTS for Zika virus inhibitors (AID 1347161). In a few lines:
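Enzyme (25 nM, linked NS2B-NS3) was preincubated 15 min with compound in 10 mM Tris-HCl pH 8.0, 0.01% Tween 20. Rhodamine110 substrate (1.5 microM) was then added and fluorescence read at start and after 15 min.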

Inconclusive results are not listed. Active and inactive are the calls of the source. The call rests on the fitted dose curve; in most records, active means well fitted curve in the direction sought with a large enough effect; inconclusive means small, poorly fitted or top-dose-only effect, or another doubt; inactive means no such curve, though single readings can be large; an effect the other way counts as inactive or inconclusive. Peptide text beside a SMILES is read from it. * marks the point of attachment. Hexanoyl = CCCCCC(=O)*

With `CC(=O)c1c(C)cc2c(c1O)C(=O)c1c(O)cc(O)cc1C2=O`, the Potency entry in assay [1], in assay [2], in assay [3], in [5] and in assay [6] was “inactive” throughout. The call in assay [4] was inactive.
Take `C/C=C/C(=O)C1(O)CC2CC(C(=O)O)CC(C)C2C1C1=C2C(=O)NC(=O)C2=C(CCCCC)C(C)O1` (stereo unspecified): the figures for the Potency in [7] and in [8] were 49.3 µM (active) and 5.94 µM (active), respectively. Moreover, the Potency entry in assay [6] is “inactive”.
Turning to `CCCc1c2c([nH]c(=O)c1C)C(=O)c1[nH]c(=O)c(C)c(CCC)c1C2=O`, the Potency was 34.9 µM (active) in assay [7] and 10.6 µM (active) in assay [1]. Moreover, the Potency entry in [9] and in assay [5] was “inactive” in each case.
`CO[C@@H](C[C@@H](C)[C@@H](O)/C=C/C=C/CNC(=O)C(C)(C)[C@H](O)\C(C)=C/C=C\C=C\Cc1cnco1)[C@]1(O)[C@@H](C)C(=O)N(C)[C@@]12COC2=O`: the Potency result in assay [1], in assay [2], in assay [3], in [8] and in [5] was “inactive” in each case. Besides, the compound was called inactive in assay [4].
Take `CN1CC[C@]23c4ccccc4N[C@H]1[C@]21CCN(C)[C@H]3Nc2ccccc21`: the Potency entry in assay [1], in assay [2], in assay [9], in assay [3] and in assay [5] was “inactive” each time. Besides, in assay [4], the result was inactive.
Turning to `COC(=O)c1cc2cc3c(c(O)c2c(=O)o1)OC1(CC3)CC2=C(O1)C(=O)c1c(O)c(OC)cc(OC)c1C2=O` (stereo unspecified), the Potency in assay [7] was 2.47 µM (active); in [2] it was 20.9 µM (active); in assay [8], 14.9 µM (active). The compound was classed as inactive in [4].
With `CC1=C2CC[C@]3(C)[C@H](CC=C4[C@@H]5CC(C)(C)CC[C@@H]5C(=O)[C@H](O)[C@]43C)[C@@]2(C)C=C(O)C1=O`, the Potency in assay [7] is 39.2 µM (active); in assay [8] it was 9.41 µM (active). For the same compound, the Potency entry in [3] and in assay [5] was “inactive” throughout. The compound was classed as inactive in assay [4].
Consider `C[C@@H]1CC[C@]2(C(=O)O)CC[C@]3(C)C(=C2[C@H]1C)CC[C@@H]1[C@@]2(C)CC[C@H](O)C(C)(C)[C@@H]2CC[C@]13C`, for which the Potency was 34.9 µM (active) in assay [7] and 21.1 µM (active) in assay [1]. Further, the Potency entry in [3] is “inactive”. The call in assay [4] was inactive.
Consider `CCCCc1nn2c(=O)cc(COC(=O)c3ccc(NC(=O)c4ccccc4Cl)cc3)nc2s1`, for which, in assay [10], the Potency is 44.7 µM (active).
As to `C=C1[C@@]2(C)CC3C4(C)CCC(O)C(C)(C)C4CCC3(C)[C@]1(C(=O)OC)C(=O)C(C)(O)C2=O` (stereo partly specified), the Potency result in assay [1], in assay [2], in [9], in assay [5] and in assay [6] was “inactive” in each case. Besides, the compound was called inactive in [4].
In the case of `CCCCCC(=O)N[C@@H](CC(C)C)C(=O)N[C@H](C=O)CCC(=O)O` (Hexanoyl-Leu-Glu-aldehyde), the Potency entry in assay [1], in [2], in assay [3], in assay [5] and in assay [6] was “inactive” in each case. For the same compound, the compound was classed as inactive in assay [4].
